Sampled rows, rich in hits. Any-hit rate of the full collection: about 2%.
Fam108B inh – Fam108B inhibition, counter-screen for RBBP9 inhibitors; 300,000 tested, 0.33% active; recombinant Fam108B, FP-Rh probe fluorescence polarization; AID 1947; inhibition, % at 9.51 µM;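 active = inhibition above the screen mean inhibition plus 3 SD, computed separately per campaign, cut at about 18% in these data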;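 note: inhibitors lower polarization as less probe binds the enzyme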
GSTO1 counter – blocks human GSTO1 in RBBP9 counter-screen; AID 1974; P78417; recombinant GSTO1, activity-based probe fluorescence polarization; 300,000 tested, 1.1% active; inhibition, % at 5.96 µM;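 active = inhibition above the campaign mean inhibition plus 3 SD, cut at about 35% in these data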
PME-1 primary – PME-1 (human) inhibition. recombinant PME-1, FP-Rh probe fluorescence polarization. inhibition, % at 5.9 µM. 320,000 tested, 0.53% active. AID 2130;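 active = inhibition above the campaign mean of all compounds plus 3 SD, cut at about 26% in these data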;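 note: competitive labeling of PME-1 active site by serine hydrolase directed probe; inhibitors block probe labeling so polarization falls and inhibition rises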
PREPL inh – human PREPL enzyme inhibition; recombinant PREPL, fluorescence polarization activity-based probe; inhibition, % at 5.96 µM; 320,000 tested, 0.68% active; in the data active = inhibition above about 43%
Target sequence (Q4J6C6 whole entry, looked up): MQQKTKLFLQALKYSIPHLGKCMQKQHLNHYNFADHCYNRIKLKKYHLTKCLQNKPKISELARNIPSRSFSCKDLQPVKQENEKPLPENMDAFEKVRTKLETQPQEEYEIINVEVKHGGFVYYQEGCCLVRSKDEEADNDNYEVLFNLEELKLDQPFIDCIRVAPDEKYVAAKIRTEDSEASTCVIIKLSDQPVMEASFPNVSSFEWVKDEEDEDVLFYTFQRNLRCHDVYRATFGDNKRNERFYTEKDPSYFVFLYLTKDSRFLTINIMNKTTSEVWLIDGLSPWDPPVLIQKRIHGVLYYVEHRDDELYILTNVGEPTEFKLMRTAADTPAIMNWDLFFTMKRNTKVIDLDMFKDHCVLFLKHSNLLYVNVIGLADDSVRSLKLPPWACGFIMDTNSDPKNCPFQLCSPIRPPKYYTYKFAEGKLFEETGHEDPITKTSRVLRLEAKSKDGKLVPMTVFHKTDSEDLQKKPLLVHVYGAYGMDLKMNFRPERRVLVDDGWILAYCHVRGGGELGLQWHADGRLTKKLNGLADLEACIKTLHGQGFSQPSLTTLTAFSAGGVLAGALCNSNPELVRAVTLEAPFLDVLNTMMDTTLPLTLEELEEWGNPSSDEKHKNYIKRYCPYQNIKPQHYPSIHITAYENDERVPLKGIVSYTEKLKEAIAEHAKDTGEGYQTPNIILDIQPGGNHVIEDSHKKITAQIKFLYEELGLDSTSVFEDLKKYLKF
LYPLA1 counter – blocks human lysophospholipase 1, a PME1 counter-screen; O75608; recombinant LYPLA1, FP-Rh probe fluorescence polarization; inhibition, % at 5.9 µM; 320,000 tested, 0.16% active;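 active = inhibition above the mean of all tested compounds plus 3 SD, set per campaign, cut at about 14% in these data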;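 note: inhibitors block serine hydrolase probe labeling of LYPLA1 so polarization falls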
LYPLA2 counter – blocks human lysophospholipase 2, a PME1 counter-screen; recombinant LYPLA2, FP-Rh probe fluorescence polarization; inhibition, % at 5.9 µM; 320,000 tested, 0.38% active; AID 2177;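 active = inhibition above the screen-wide mean plus 3 SD, limit set per campaign, cut at about 26% in these data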
LYPLA2 conf – LYPLA2 (human) inhibition, confirmation counter-screen | shares compounds with LYPLA2 counter | recombinant LYPLA2, FP-Rh probe fluorescence polarization | inhibition, % at 5.9 µM | 1,100 tested, 72% active;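 active = mean inhibition across replicates above the hit cutoff set in the primary screen, cut at about 26% in these data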;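 note: blocked labeling of the enzyme by serine hydrolase FP-Rh probe lowers polarization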
LYPLA2 ABPP – blocks human acyl-protein thioesterase 2 in gel ABPP; 150 tested, 30% active; shares compounds with LYPLA2 counter; inhibition, % at 20 µM; rhLYPLA2 in mouse brain proteome, gel ABPP FP-Rh; AID 652029;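 active = inhibition of LYPLA2 enzyme probe labeling above about 50%, limit read from the data; inactive = inhibition below that limit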;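 note: loss of FP-Rh probe labeling of the LYPLA2 gel band measured as band density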
Of the large screens only hits and unclear results are named; the others gave an inactive call (follow-up assays come after a bar, where shown).

CC(=O)Nc1ccc(S(=O)(=O)NC2=C(N3CCN(Cc4ccccc4)CC3)C(=O)c3ccccc3C2=O)cc1	none
O=c1ccc(-c2ccccc2)nn1Cc1ccc(F)cc1Cl	LYPLA2 counter 35 | LYPLA2 conf 34
O=C1CSC(=Nc2ccc(Cl)cc2)N1Cc1ccco1	LYPLA2 counter 26 | LYPLA2 conf 28
O=C(c1ccc(N2CCNCC2)cc1)c1cccnc1	LYPLA2 counter 25.8 | LYPLA2 conf inactive
COc1ccc(NC(=O)C2=CCN(S(=O)(=O)c3ccccc3)CC2)cc1OC	none
O=C1CCCN1CCC1CCN(C2CC(=O)N(c3ccc(Cl)cc3)C2=O)CC1 (centres undefined)	LYPLA2 counter 32.8 | LYPLA2 conf 34.5
Cc1cc(Oc2cc(N)cc([N+](=O)[O-])c2)ccc1Cl	LYPLA2 counter 42.1 | LYPLA2 conf 39.3
O=C(Cc1ccc([N+](=O)[O-])cc1)N1CCN(c2ccc([N+](=O)[O-])cc2)CC1	LYPLA2 counter 69.1 | LYPLA2 conf 69.4 | LYPLA2 ABPP 70.0
COc1ccccc1N1CCN(CCCN=C2CC(=O)N(C)C(=O)N2C)CC1	none (no result: Fam108B inh, GSTO1 counter, PME-1 primary, LYPLA1 counter, LYPLA2 counter)
CC(=O)Nc1ccc2[nH]c3ccccc3c2c1	none
O=[N+]([O-])c1ccc(Oc2cccc(C(F)(F)F)c2)nc1	LYPLA2 counter 41.4 | LYPLA2 conf 75.4 | LYPLA2 ABPP inactive
CN(C)S(=O)(=O)c1cccc(NC(=S)NC(=O)C2CCCCC2)c1	none
CCc1ccc(C(=O)COC(=O)c2cc([N+](=O)[O-])ccc2NCCO)cc1	LYPLA2 counter 26.9 | LYPLA2 conf inactive
O=[N+]([O-])c1ccc(OCCN2CCNCC2)cc1	LYPLA2 counter 29 | LYPLA2 conf 26
COc1ccc(C(=O)NC(=S)Nc2ccc(Cc3ccncc3)cc2)cc1	LYPLA2 counter 31.9 | LYPLA2 conf 35.0
CC1CC1C(=O)OCC(=O)N(C)CC(=O)Nc1ccc(F)cc1 (centres undefined)	none (no result: Fam108B inh, GSTO1 counter, PME-1 primary, LYPLA1 counter, LYPLA2 counter)
CS(=O)(=O)N1CCN(c2ccc(NC(=O)C(c3ccccc3)c3ccccc3)cc2)CC1	none
O=C(NCc1cccnc1)c1ccc(NC(=O)c2ccc([N+](=O)[O-])cc2)cc1	LYPLA2 counter 37.4 | LYPLA2 conf 30.4
Cc1cccn2c(=O)c(/C=C(\C#N)C(=O)NCc3ccco3)c(N3CCOCC3)nc12	none
Cc1ccc2nc(/C(C#N)=C/c3cn[nH]c3-c3ccc(F)cc3)[nH]c2c1	none
COc1ccc(C2=NOC(COc3ccc4c(C)cc(=O)oc4c3)C2)c(OC)c1 (centres undefined)	LYPLA2 counter 28 | LYPLA2 conf inactive
NC(=O)c1ccc(Oc2ccc(-c3nnco3)cc2)c([N+](=O)[O-])c1	none
C=CCn1c(SCc2ccc(C(=O)O)cc2)nc2sc(C)c(C)c2c1=O	LYPLA2 counter 43 | LYPLA2 conf 37
COC(=O)c1cc(NC(=O)c2ccccc2)c(=O)oc1C	LYPLA2 counter 27.1 | LYPLA2 conf inactive
N#Cc1cc([N+](=O)[O-])ccc1Oc1ccc(-c2nnco2)cc1	LYPLA2 counter 29.8 | LYPLA2 conf inactive
CCN(C(=O)COC(=O)c1cc(=O)[nH]c2ccccc12)C1CCS(=O)(=O)C1 (centres undefined)	none
O=Cc1ccc(OCCOc2ccc([N+](=O)[O-])cc2)cc1	LYPLA2 counter 37 | LYPLA2 conf inactive
Cc1ccc(N=C2NC(=O)CS2)cc1C	none
CC(=O)Nc1ccc(-c2nc3cc(Cl)ccc3o2)cc1	none
COc1ccc(-c2nc3ccccc3nc2-c2ccc(OC)cc2)cc1	none
COc1cccc(CNC(=O)C2CCC(CNS(=O)(=O)c3cccc4nsnc34)CC2)c1 (centres undefined)	LYPLA2 counter 26 | LYPLA2 conf 46
Oc1ccc2ccccc2c1N=Nc1ccc(F)cc1	LYPLA2 counter 28.5 | LYPLA2 conf inactive
CC1CN(c2ccc([N+](=O)[O-])nc2)CC(C)O1 (centres undefined)	none

Screens from PubChem.
